According to PubChem BioAssay (NCATS):
Records with an inconclusive call do not appear. Activity calls are given as the source filed them. Unless noted, calls follow the shape of the dose curve; as a rule, active = well fitted curve in the direction sought with a large enough effect; inconclusive = small, poorly fitted or top-dose-only effect, or another doubt; inactive = no such curve, though single readings can be large; an effect the other way counts as inactive or inconclusive.

Assays:
[1] = AP1 Signaling Pathway (AID 357; active = well fitted curve in either direction with a large enough effect, not every such curve was filed as active; also: % is scaled to controls: 0 for no effect and ±100 for the full control effect); settings: ME-180 AP-1-bla reporter, EGF-induced, beta-lactamase ratio, 5 h; at 7.69 µM (top of the series) unless noted
Procedure, shortened: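 ME-180 cells with beta-lactamase reporter under AP-1 response element, stimulated with EC50 EGF; compounds tested in titration series, 5 h at 37 °C. CCF4 substrate added 2.5 h at room temperature; 460/530 nm emission ratio gave %activity and AC50.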

[2] = target: Cytochrome P450 1A2 (Homo sapiens) (UniProt P05177); test: p450-cyp1a2 (AID 410; calls by dose curve; also: potency is read from the fitted curve at half-maximal effect)
Procedure, shortened: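 20nM CYP1A2, 100uM Luciferin-ME (=Km), 100mM KPO4; cpd 10 min RT; +NADPH regen, 60 min RT; stop/detect 20 min; luminescence. Normalized to furafylline 57 uM = full inhibition.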

[3] = NFAT Signaling Pathway (AID 444; active = well fitted curve in either direction with a large enough effect, not every such curve was filed as active;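 also: carbachol stimulus at about its EC50 of 1 µM final; % is scaled to controls: 0 for no effect and ±100 for the full control effect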); settings: Jurkat NFAT-bla M1, carbachol, beta-lactamase ratio, 5 h; at 7.69 µM (top of the series) unless noted
Procedure, shortened: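 Jurkat cells carrying an NFAT-driven β-lactamase reporter and co-transfected muscarinic M1 receptor were treated with compound plus carbachol (1 uM final, an EC50 level) for 5 h at 37 °C. CCF4 loading followed for 1 h at RT; 460/530 nm ratio gave %activity.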

[4] = Stat Signaling Pathway (AID 446; active = well fitted curve in either direction with a large enough effect, not every such curve was filed as active;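 also: ME-180 cervical cancer cells given 40 pM IL-6 alongside compound; SIE-controlled beta-lactamase reporter measured as 460/530 nm FRET emission ratio; % is scaled to controls: 0 for no effect and ±100 for the full control effect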); settings: ME-180 (cervical carcinoma) SIE beta-lactamase reporter, IL-6 stimulated, 5 h; at 7.69 µM (top of the series) unless noted
Procedure, shortened: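 Overnight-plated ME-180 cells bearing a STAT Inducible Element beta-lactamase reporter; 5 h co-exposure to compound and 40 pM IL-6; values normalized to 300 pM IL-6 and 125 nM JAK inhibitor controls.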

[5] = target: Glucocorticoid receptor (Homo sapiens) (UniProt P04150); test: GR-GFP Redistribution (AID 450;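 active = compounds whose dose series gives a full or clear partial fitted curve of increased nuclear translocation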; also: potency is read from the fitted curve at half-maximal effect); settings: U2OS GR-GFP nuclear translocation, laser cytometry, 2 h
[6] = target: Glucocorticoid receptor (Homo sapiens) (UniProt P04150); test: GR-EFC Redistribution (AID 451; calls by dose curve; also: potency is read from the fitted curve at half-maximal effect); settings: CHO-K1 GR-EFC translocation, beta-gal luminescence, 2 h
Procedure, shortened: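 CHO-K1 cells stably expressing nuclear-localized β-gal enzyme acceptor and GR fused C-terminally to the enzyme donor fragment; ligand-driven nuclear translocation restores β-gal by complementation. Compounds titrated up to 46 uM final, 2 h at 37 °C; luminescence read.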

[7] = target: 3',5'-cyclic-AMP phosphodiesterase 4B (Homo sapiens) (UniProt Q07343); test: qHTS Assay for Inhibitors of PDE-IV (AID 607; active = well fitted activation curve with a large enough effect in the main read-out, with a control signal flat, not every such curve was filed as active; also: potency is read from the fitted curve at half-maximal effect)
Procedure, shortened: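 Live HEK293 cells with a modified cyclic nucleotide-gated (CNG) channel report intracellular cAMP via membrane-potential dye fluorescence (ex 535/em 590 nm). Endogenous PDE-IV was targeted. Compounds were tested at up to 22.9 uM final; RO 20-1724 100 uM served as control.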

[8] = target: Guanine nucleotide-binding protein G(i) subunit alpha-1 (Homo sapiens) (UniProt P63096); test: qHTS Assay for Inhibitors of RGS12 GoLoco Motif Activity (Green Fluorophore) (AID 879);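 also: 0% = labeled peptide with Gαi1 and full inhibition = labeled peptide alone without protein; negative values mean loss of peptide binding seen as reduced polarization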
Procedure, shortened: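 A drop in FITC polarization marked displacement of the FITC-tagged RGS12 GoLoco peptide (10 nM) from Gαi1 (50 nM). Compounds were incubated 10 min at room temperature in Tris pH 7.5 buffer containing 150 mM NaCl, 0.1 mM GDP and 0.05% NP40; unlabeled peptide titration served as control.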

[9] = target: Cytochrome P450 3A4 (Homo sapiens) (UniProt P08684); test: qHTS Assay for Activators of Cytochrome P450 3A4 (AID 885); also: nearly all actives have a fitted effect of over 65% in size
Procedure, shortened: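 Using 20nM recombinant human CYP3A4 in potassium phosphate (200mM), substrate Luciferin-PPXE at 25uM, luminescent luciferin detection followed a 60-min RT NADPH reaction; data scaled to 57 uM ketoconazole.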

[10] = qHTS Assay for Identification of Small Molecule Antagonists for NFkB Signaling Pathway (AID 895; active = well fitted inhibition curve with a large enough effect in the signal ratio, with a control signal flat, not every such curve was filed as active; the % refers to the signal ratio; also: % is scaled to controls: 0 for no effect and ±100 for the full control effect)
Procedure, shortened: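 NFkB-bla ME-180 cervical carcinoma cells with beta-lactamase reporter under NFkB response element; compounds added, then TNF alpha at 10 pM final (EC50), 5 h at 37 C. LiveBLAzer substrate 2 h, room temperature; emission 460/530 nm at 405 nm excitation.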

[11] = target: Muscarinic acetylcholine receptor M1 (Rattus norvegicus) (UniProt P08482); test: qHTS Assay for Antagonists of Acetylcholine Muscarinic M1 Receptor: Measurement of IP-One Response (AID 944); also: nearly all actives have a fitted effect of over 75% in size
Procedure, shortened: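 Read-out: HTRF competition between d2-IP1 and Eu-cryptate anti-IP1 antibody, emission 620 and 665 nm. Stimulus was carbachol, EC80 (200 nM), for 30 min in M1-CHO cells (rat receptor), after 10 min compound pre-treatment.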

[12] = target: Pyruvate kinase (Leishmania mexicana) (UniProt Q27686); test: qHTS Validation Assay for Inhibitors of Leishmania Mexicana Pyruvate Kinase (AID 945);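 also: 0% = DMSO only neutral control wells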
Procedure, shortened: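 Substrate mix (0.5 mM PEP, 0.1 mM ADP, 7 mM MgCl2, 50 mM KCl, pH 7.2 imidazole) received compound by pin tool, then 0.2 nM LmPYK E451W. After 1 h at room temperature, PKLight was added and luminescence measured.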

[13] = target: Pyruvate kinase PKM (Homo sapiens) (UniProt P14618); test: qHTS Assay for Activators of Human Muscle Pyruvate Kinase (AID 954; active = well fitted curve in the direction sought with a large enough effect, not every such curve was filed as active;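 also: 0% = uninhibited enzyme and -100% = no enzyme or full thiadiazolimine inhibition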)
Procedure, shortened: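 Screening used highly purified human pyruvate kinase M2 under submaximal activity, with PEP at its Km and ADP below Km. After an hour at room temperature, ATP was read by luciferase luminescence.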

[14] = target: Alpha-galactosidase A (Homo sapiens) (UniProt P06280); test: Counterscreen for Glucocerebrosidase Inhibitors: qHTS Assay for Human alpha-Galactosidase at pH 4.5 (AID 992); also: 0% is about no effect
Procedure, shortened: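 Each compound is preincubated briefly with 2 nM enzyme before substrate addition (80 uM); plates then sit 20 min at ambient temperature, are quenched with 1M NaOH/1M glycine, and read fluorometrically.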

[15] = target: alpha-glucosidase (Oryza sativa, rice) (UniProt Q653V4); test: Counterscreen for Glucocerebrosidase Inhibitors: qHTS Assay for Rice alpha-Glucosidase at pH 5.0 (AID 997);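 also: 0% = full activity with enzyme and -100% = basal without enzyme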
Procedure, shortened: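 Endpoint fluorogenic assay at pH 5.0: compounds (0.7 nM to 77 uM) titrated against 4 nM rice enzyme and 400 uM 4-MU-alpha-glucoside for 20 min at room temperature; NaOH/glycine stop, read ex 365/em 440 nm, Hill-fitted AC50.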

[16] = Validation of Assay for Modulators of Lamin A Splicing (AID 1459; active = well fitted curve in the direction sought with a large enough effect in the signal ratio; the % refers to the signal ratio;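 also: cells exposed to compound for two days before reading; 0% is about no effect; ratio rise marks activators and ratio drop marks inhibitors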)
Procedure, shortened: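 HeLa S3 lamin A-EGFP/DsRed2 stable clone, 600 cells/well, Opti-MEM 2% FBS; compounds by pin tool; 48 hrs, 37 °C/5% CO2; Acumen 488 nm scan, objects 10-100 um; GFP/RFP intensity ratio.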

[17] = target: DNA repair nuclease/redox regulator APEX1 (Homo sapiens) (UniProt P27695); test: qHTS Validation Assay for Inhibitors of the Human Apurinic/apyrimidinic Endonuclease 1 (APE1) (AID 1705)
Procedure, shortened: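 qHTS, 1536-well. APE1 + cpd 15 min RT → 50 nM TAMRA/BHQ-2 THF-abasic dsDNA substrate → kinetic fluorescence, 3 reads/60 s; delta(read3−read1) = reaction progress. No-enzyme buffer = negative control.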

[18] = Counterscreen for APE1 Inhibitors: Fluorescent Dye Displacement Validation Assay (AID 1707);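 also: plate controls were ThO with dsDNA and no compound for no effect and ThO without dsDNA for full effect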
Procedure, shortened: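 Loss of Thiazole Orange fluorescence marks promiscuous DNA binders. The dye (250 nM) is mixed with 50 nM abasic-site dsDNA in pH7.5 Tris buffer containing MgCl2, then compounds are added and emission is read once.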

[19] = target: Endonuclease 4 (Escherichia coli (strain K12)) (UniProt P0A6C1); test: Counterscreen for APE1 Inhibitors: qHTS Validation Assay for Inhibitors of Endonuclease IV (AID 1708); also: % is scaled to controls: 0 for no effect and ±100 for the full control effect
Procedure, shortened: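 Measured as reaction progress, the fluorescence gain between first and third kinetic reads after adding 50 nM TAMRA/BHQ-2 THF duplex to 2 nM enzyme preincubated 15 min with compound; 2 mM MgCl2, pH 7.5.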

[20] = qHTS for differential inhibitors of proliferation of Plasmodium falciparum line GB4 (AID 1816); settings: Potency: Plasmodium falciparum GB4 proliferation inhibition;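 also: parasite growth measured after 72 h incubation; 0% = vehicle DMSO and -100% = reference inhibitor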
[21] = qHTS for differential inhibitors of proliferation of Plasmodium falciparum line 3D7 (AID 1876);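 also: parasite growth measured after three days of culture; 0% = vehicle wells and -100% = reference inhibitor wells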
[22] = qHTS for differential inhibitors of proliferation of Plasmodium falciparum line D10 (AID 1877);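 also: parasites grown with compound for 72 h before DNA staining; plate controls were vehicle wells for no effect and reference inhibitor wells for full effect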
[23] = qHTS for differential inhibitors of proliferation of Plasmodium falciparum line Dd2 (AID 1882); settings: Potency: Plasmodium falciparum Dd2 proliferation inhibition;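 also: compound exposure of 72 h on infected erythrocytes; plate controls were DMSO vehicle for no effect and 0.29 µM artemisinin for full effect; nearly all actives have a fitted effect of over 65% in size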
Procedure, shortened: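 RBC culture, 0.3% parasitemia / 2.5% Hct final; cpd added by pin tool in DMSO; 72 h, 37 C, 5% CO2; lysis buffer + SYBR Green I, o/n RT dark; FI 485/535; norm. to artemisinin 0.29 uM and DMSO.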

[24] = qHTS for differential inhibitors of proliferation of Plasmodium falciparum line HB3 (AID 1886); settings: Potency: Plasmodium falciparum HB3 proliferation inhibition;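 also: parasites grown with compound for 72 h before SYBR Green readout; plate controls were vehicle for no effect and reference inhibitor for full effect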
[25] = target: ATP-dependent DNA helicase Q1 (Homo sapiens) (UniProt P46063); test: qHTS Validation Assay for Inhibitors of RecQ-Like Dna Helicase 1 (RECQ1) (AID 2353);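 also: plate controls were DMSO vehicle for no effect and enzyme-free control for full effect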
Procedure, shortened: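 RECQ1T1 50 nM; forked duplex (20 bp + 30-nt ss tails) 200 nM, ATP 2 mM final; pH 8.0, 2 mM MgCl2, 2.5 ug/ml poly(dI-dC); 15 min compound preincubation; discontinuous kinetic read over 2 h at RT.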

[26] = target: RecQ-like DNA helicase BLM (Homo sapiens) (UniProt P54132); test: qHTS Validation Assay for Inhibitors of Bloom's syndrome helicase (BLM) (AID 2364);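 also: plate controls were DMSO vehicle for no effect and enzyme-free control for full effect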
Procedure, shortened: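 BLM 50 nM in 25 mM Tris-HCl pH 8.0, 5 mM NaCl, 2 mM MgCl2, 1 mM DTT, 0.01% Tween-20, 2.5 ug/ml poly(dI-dC); 15 min cpd preinc, RT. Start: 200 nM forked DNA + 2 mM ATP (final). TAMRA read, 2 reads 2 h apart.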

[27] = Validation screen for small molecules that induce DNA re-replication in MCF 10A normal breast cells (AID 463097); also: 0% is about no effect; nearly all actives have a fitted effect of over 60% in size
Procedure, shortened: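 Image-based qHTS: normal breast cells are incubated with compound for 48 hr, stained with Hoechst, and scanned for total nuclear fluorescence. Compounds raising the fraction of nuclei with elevated DNA content count as re-replication inducers.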

[28] = Quantitative high throughput screen for delayed death inhibitors of the malarial parasite plastid, 48 hour incubation (AID 488752); also: % is scaled to controls: 0 for no effect and ±100 for the full control effect; nearly all actives have a fitted effect of over 65% in size
Procedure, shortened: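 Luciferase-expressing P. falciparum in RBCs, 2% Hct, 0.1% parasitemia final; RPMI 1640 + 0.5% Albumax; 48 h, 37 C, 5% CO2; luminescence readout, signal drop = growth inhibition.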

[29] = target: M-phase phosphoprotein 8 (Homo sapiens) (UniProt Q99549); test: qHTS Validation Assay for Inhibitors for MPP8 Chromodomain Interactions with Methylated Histone Tails (AID 488949);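 also: 50 nM MPP8 with 50 nM peptide preformed then compounds added for 30 min; AlphaScreen signal from MPP8 chromodomain bound to biotinylated H3K9me3 peptide; top concentration of the series differs between compounds; % is scaled to controls: 0 for no effect and ±100 for the full control effect; nearly all actives have a fitted effect of over 55% in size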
Procedure, shortened: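 50 nM MPP8 + 50 nM b-H3K9me3 peptide, PBS pH 7.4/0.01% Tween-20, 30 min RT; + cpd 30 min RT; + AlphaScreen donor/Ni-chelate acceptor beads 10 ug/mL final, 30 min dark; luminescence read.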

[30] = target: Transient receptor potential cation channel subfamily V member 1 (Homo sapiens) (UniProt Q8NER1); test: HTS Assay for Compounds that Act as Enhancers of the Vanilloid Receptor 1 (AID 488979); also: 0% is about no effect
Procedure, shortened: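 TRPV1-expressing cells loaded with Fluo-8 calcium dye; compounds added and calcium influx read kinetically for 3 min (agonist phase), then capsaicin at EC20 added and read 2 min more for enhancement. Fluorescence ex 480/em 520 nm.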

[31] = target: Thyrotropin receptor (Homo sapiens) (UniProt P16473); test: qHTS Assay for Antagonists of the Thyroid Stimulating Hormone Receptor (AID 488980); also: 0% is about no effect
Procedure, shortened: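 Readout is cAMP by HTRF competition between cellular cAMP and cAMP-d2 for a cryptate-labelled antibody. Antagonism was assessed in TSHR-transfected HEK293 cells stimulated with 4 nM TSH (EC80, final) in the presence of RO 20-1724.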

[32] = target: Thyrotropin-releasing hormone receptor (Homo sapiens) (UniProt P34981); test: qHTS for Small Molecule Agonists and Allosteric Enhancers of Human TRH Receptor: Validation Screen for Agonists (AID 493127;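 active = calcium activation more than 3 SD above the typical response in the agonist read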;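 also: intracellular calcium rise by fluo-8 fluorescence before TRH EC20 addition; 0% is about no effect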); settings: TRH receptor agonist cell assay; at 2 µM; hits give high values
Procedure, shortened: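 Read-out: intracellular calcium release measured kinetically by FDSS (fluo-8, ex 480/em 530 nm), 1 reading/s after a 10-cycle baseline. TRHR cells, 2000/well, cultured 18 h at 33.5C, dye-loaded at room temp. Compound-evoked positive calcium signal flags agonists.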

[33] = target: Galactokinase (Homo sapiens) (UniProt P51570); test: qHTS Validation Assay for Inhibitors of Human Galactokinase (GALK) (AID 493189); also: 0% is about no effect
Procedure, shortened: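 5 nM GALK / 100 uM galactose / 35 uM ATP, 20 mM HEPES pH8.0, 5 mM MgCl2, 60 mM NaCl, 1 mM DTT, 0.01% BSA (final). RT 1 h; Kinase-Glo Plus luminescence.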

[34] = Validation screen for small molecules that induce DNA re-replication in SW480 colon adenocarcinoma cells (AID 504364); also: 0% is about no effect
Procedure, shortened: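 Read-out: total Hoechst intensity of nuclei by fluorescence scanning imager; hits raise the fraction of nuclei with elevated DNA content. Cells received compound for 48 hr at 37 C before a 40 min stain.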

Chain of Glucocorticoid receptor (Homo sapiens) (P04150 whole entry, looked up, the tested form may be a part): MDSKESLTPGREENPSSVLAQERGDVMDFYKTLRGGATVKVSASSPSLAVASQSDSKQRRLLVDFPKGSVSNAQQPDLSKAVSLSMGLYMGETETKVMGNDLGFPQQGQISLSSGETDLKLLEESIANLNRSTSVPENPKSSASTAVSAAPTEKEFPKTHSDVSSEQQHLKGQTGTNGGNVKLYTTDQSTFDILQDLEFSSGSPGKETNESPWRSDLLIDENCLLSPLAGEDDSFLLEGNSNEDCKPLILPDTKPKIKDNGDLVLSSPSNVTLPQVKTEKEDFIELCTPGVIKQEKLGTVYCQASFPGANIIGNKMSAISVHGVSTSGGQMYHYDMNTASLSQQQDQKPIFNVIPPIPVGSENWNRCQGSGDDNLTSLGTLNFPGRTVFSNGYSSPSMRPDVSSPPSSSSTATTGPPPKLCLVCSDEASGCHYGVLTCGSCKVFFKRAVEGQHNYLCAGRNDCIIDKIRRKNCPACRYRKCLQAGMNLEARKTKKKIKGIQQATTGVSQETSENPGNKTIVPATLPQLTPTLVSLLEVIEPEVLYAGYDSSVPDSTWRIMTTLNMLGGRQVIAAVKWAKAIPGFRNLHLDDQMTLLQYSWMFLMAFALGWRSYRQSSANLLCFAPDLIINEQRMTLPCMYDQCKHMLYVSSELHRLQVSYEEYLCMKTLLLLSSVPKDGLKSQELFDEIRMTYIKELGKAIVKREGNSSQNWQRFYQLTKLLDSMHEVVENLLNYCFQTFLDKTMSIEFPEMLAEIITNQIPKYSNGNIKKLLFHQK
Chain of Pyruvate kinase PKM (Homo sapiens) (P14618 whole entry, looked up): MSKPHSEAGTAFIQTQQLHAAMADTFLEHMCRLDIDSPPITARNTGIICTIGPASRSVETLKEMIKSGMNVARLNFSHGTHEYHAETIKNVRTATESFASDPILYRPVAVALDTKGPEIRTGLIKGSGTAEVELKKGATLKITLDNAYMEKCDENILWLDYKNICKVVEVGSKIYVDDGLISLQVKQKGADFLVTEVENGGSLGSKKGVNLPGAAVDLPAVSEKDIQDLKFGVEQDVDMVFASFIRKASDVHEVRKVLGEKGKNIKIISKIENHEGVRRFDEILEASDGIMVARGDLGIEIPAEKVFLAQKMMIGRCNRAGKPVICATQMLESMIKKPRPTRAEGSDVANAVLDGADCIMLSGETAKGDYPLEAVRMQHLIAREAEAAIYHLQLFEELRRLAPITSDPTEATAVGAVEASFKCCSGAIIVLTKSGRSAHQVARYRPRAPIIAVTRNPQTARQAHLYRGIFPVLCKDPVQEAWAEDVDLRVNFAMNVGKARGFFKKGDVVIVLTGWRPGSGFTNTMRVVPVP
Chain of 3',5'-cyclic-AMP phosphodiesterase 4B (Homo sapiens) (Q07343 whole entry, looked up): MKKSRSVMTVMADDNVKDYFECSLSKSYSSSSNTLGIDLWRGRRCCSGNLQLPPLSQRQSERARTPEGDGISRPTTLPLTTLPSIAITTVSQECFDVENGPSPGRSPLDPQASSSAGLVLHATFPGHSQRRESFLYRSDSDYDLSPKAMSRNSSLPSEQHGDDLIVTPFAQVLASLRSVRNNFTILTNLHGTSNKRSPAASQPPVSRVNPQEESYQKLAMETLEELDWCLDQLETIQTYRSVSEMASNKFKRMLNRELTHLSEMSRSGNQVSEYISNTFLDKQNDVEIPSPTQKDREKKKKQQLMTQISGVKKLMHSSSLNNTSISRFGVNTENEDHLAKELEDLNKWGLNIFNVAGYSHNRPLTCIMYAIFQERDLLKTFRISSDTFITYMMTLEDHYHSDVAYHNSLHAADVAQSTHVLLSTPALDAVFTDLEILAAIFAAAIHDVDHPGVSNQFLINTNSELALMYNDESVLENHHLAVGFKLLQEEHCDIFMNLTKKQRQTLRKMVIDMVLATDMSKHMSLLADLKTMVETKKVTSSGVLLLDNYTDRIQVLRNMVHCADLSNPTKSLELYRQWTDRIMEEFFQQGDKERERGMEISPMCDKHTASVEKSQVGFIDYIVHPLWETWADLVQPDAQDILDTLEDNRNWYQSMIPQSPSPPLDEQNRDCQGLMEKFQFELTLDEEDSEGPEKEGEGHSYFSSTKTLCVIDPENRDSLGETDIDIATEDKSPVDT
Chain of Galactokinase (Homo sapiens) (P51570 whole entry, looked up): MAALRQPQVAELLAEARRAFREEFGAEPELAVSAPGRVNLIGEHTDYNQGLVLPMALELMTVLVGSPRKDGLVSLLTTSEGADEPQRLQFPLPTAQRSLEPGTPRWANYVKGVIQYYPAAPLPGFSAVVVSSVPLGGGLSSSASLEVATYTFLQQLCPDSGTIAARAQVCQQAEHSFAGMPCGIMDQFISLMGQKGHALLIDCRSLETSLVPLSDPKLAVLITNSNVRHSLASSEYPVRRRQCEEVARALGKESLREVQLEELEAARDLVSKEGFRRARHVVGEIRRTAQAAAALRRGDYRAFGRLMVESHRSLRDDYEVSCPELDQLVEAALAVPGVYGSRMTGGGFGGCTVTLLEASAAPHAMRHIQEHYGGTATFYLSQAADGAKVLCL
Chain of Cytochrome P450 1A2 (Homo sapiens) (P05177 whole entry, looked up): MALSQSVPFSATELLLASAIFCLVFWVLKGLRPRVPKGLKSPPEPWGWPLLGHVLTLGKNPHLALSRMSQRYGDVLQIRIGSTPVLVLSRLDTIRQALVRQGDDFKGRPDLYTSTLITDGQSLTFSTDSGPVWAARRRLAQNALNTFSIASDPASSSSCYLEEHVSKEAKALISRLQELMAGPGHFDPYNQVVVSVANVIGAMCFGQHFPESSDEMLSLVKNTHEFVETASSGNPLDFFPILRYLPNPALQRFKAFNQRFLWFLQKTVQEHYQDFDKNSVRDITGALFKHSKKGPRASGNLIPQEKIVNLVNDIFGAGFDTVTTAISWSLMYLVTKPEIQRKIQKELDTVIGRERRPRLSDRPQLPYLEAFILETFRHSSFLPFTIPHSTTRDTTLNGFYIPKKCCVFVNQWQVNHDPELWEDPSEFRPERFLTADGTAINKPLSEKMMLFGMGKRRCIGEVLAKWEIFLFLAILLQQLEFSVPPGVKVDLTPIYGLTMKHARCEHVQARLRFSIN
Chain of ATP-dependent DNA helicase Q1 (Homo sapiens) (P46063 whole entry, looked up): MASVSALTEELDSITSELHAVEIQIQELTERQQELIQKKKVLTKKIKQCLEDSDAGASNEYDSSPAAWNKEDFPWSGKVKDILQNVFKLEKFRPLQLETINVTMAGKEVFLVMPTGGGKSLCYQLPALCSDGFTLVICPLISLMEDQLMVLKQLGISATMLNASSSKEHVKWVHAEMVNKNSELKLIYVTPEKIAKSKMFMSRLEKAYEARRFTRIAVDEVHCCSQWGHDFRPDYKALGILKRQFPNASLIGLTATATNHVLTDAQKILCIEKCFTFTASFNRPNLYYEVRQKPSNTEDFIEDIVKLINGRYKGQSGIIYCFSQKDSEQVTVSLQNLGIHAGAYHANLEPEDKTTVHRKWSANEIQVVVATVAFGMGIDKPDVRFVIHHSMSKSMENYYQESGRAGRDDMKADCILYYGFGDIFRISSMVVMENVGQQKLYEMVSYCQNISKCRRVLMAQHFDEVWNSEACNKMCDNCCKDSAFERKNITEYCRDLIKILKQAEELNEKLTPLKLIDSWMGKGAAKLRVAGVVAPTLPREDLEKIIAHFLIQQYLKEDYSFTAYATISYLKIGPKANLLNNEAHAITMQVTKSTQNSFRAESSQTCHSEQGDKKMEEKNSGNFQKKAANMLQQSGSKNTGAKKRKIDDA
Chain of Thyrotropin receptor (Homo sapiens) (P16473 whole entry, looked up): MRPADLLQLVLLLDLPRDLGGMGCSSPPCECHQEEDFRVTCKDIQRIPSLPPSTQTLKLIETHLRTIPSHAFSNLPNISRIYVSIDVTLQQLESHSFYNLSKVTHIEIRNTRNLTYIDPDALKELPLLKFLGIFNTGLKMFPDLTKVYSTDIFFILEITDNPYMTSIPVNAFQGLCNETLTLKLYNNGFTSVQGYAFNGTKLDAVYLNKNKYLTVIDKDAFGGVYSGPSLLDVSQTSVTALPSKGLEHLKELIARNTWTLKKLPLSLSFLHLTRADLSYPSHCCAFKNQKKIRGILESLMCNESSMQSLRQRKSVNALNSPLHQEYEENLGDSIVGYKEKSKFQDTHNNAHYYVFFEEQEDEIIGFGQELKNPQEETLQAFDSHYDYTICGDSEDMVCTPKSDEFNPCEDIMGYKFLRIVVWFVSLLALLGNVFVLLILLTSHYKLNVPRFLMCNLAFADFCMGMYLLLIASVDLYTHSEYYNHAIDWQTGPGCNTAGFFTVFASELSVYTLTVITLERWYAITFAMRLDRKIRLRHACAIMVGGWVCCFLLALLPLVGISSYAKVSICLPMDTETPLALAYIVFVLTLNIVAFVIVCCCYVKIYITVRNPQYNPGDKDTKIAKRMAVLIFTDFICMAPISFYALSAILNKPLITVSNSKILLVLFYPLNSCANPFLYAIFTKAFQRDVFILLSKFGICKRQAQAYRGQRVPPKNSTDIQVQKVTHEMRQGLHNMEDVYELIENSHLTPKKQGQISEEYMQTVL
Chain of Guanine nucleotide-binding protein G(i) subunit alpha-1 (Homo sapiens) (P63096 whole entry, looked up): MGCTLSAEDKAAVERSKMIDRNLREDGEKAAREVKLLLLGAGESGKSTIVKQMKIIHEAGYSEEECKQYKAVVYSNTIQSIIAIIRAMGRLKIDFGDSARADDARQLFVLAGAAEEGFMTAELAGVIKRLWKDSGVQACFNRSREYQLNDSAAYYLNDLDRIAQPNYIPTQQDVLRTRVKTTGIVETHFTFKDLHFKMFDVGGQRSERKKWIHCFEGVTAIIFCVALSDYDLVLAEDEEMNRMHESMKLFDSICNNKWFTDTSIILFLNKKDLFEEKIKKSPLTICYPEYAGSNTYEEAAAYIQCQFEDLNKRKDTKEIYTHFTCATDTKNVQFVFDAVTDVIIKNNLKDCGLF

CCn1c(=O)c2[nH]c(-c3ccccc3)nc2n(CC)c1=O
active: Potency [2] 1 µM | Potency [7] 2 µM
inactive: activity change, negative = inhibition [1] -2.19% [at 38 µM] | activity change, negative = inhibition [3] 15.8% [at 38 µM] | activity, negative = inhibition [4] 6.25% [at 38 µM] | Potency [5] > 46 µM | Potency [6] > 46 µM | outcome [8] | Potency [9] | Potency [10] | Potency [11] | Potency [12] | outcome [13] | outcome [14] | outcome [15] | outcome [16] | Potency [17] | Potency [18] | outcome [19] | Potency [20] | Potency [21] | Potency [22] | Potency [23] | Potency [24] | Potency [25] | Potency [26] | outcome [27] | Potency [28] | Potency [29] | outcome [30] | outcome [31] | activation [32] 0.688% | outcome [33] | outcome [34]
